The supplement of paper PMC8728848
The full list was thinned out, with the strongest signals kept by preference.

Tested on: Fuc(a1-2)[Gal(a1-3)]Gal(b1-4)[Fuc(a1-3)]GlcNAc(b1-3)GalNAc
Assay: glycan array binding signal (z-score within array); higher = stronger binding
Details: glycan notation: IUPAC condensed, linker removed
Summary of the method: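 From the Consortium for Functional Glycomics database, 3228 arrays were curated, keeping only those whose protein sequence was available. Binding is given as a within-array Z-score averaged across arrays sharing a protein sequence and across linkers. Negative Z-scores can be read as non-binding.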

Chain of Neurocan (Homo sapiens), O14594 (O14594 other isoform, or with tags, fused parts or gaps): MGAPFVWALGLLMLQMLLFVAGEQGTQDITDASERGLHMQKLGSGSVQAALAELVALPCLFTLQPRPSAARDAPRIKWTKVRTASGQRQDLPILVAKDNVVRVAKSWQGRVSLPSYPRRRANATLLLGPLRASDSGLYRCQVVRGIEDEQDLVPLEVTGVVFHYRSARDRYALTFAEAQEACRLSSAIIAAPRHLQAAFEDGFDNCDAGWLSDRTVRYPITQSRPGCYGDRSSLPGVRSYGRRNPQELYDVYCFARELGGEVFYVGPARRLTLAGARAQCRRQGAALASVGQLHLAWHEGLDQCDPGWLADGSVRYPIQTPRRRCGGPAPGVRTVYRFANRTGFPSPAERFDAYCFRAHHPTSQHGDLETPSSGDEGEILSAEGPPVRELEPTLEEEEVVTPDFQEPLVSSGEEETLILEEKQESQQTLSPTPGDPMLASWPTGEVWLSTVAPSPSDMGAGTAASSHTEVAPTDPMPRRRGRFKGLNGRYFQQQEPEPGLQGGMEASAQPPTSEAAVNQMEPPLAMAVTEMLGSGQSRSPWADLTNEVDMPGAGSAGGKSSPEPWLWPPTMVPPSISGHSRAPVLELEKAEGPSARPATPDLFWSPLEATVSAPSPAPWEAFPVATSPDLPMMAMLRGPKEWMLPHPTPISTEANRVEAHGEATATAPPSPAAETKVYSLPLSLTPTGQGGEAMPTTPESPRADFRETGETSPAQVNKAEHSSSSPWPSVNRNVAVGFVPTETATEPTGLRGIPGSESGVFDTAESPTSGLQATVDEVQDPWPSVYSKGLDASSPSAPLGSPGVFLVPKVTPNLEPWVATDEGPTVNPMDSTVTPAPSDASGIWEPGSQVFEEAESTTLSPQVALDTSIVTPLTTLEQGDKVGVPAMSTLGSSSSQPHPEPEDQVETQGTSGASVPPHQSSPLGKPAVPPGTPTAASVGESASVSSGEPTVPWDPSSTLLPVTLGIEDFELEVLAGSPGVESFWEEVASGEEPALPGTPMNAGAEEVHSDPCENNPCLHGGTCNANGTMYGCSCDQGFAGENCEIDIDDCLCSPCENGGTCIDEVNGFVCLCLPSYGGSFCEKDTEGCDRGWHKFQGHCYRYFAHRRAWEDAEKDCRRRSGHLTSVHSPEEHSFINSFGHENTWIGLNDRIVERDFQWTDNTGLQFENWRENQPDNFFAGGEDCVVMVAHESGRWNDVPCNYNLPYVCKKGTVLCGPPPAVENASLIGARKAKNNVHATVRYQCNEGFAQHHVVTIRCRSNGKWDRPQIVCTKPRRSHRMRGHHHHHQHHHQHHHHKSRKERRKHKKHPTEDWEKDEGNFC
Chain of PILRb (Mus musculus), Q2YSF2 (Q2YSF2 entry or part of it): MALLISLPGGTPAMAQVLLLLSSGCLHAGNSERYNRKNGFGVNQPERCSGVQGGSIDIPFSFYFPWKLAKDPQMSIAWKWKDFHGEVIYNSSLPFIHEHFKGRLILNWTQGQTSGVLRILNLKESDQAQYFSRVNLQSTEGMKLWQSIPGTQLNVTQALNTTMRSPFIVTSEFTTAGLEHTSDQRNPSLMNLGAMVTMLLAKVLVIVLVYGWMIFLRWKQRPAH
Chain of CHI3L1 (Homo sapiens), P36222 (P36222 whole entry): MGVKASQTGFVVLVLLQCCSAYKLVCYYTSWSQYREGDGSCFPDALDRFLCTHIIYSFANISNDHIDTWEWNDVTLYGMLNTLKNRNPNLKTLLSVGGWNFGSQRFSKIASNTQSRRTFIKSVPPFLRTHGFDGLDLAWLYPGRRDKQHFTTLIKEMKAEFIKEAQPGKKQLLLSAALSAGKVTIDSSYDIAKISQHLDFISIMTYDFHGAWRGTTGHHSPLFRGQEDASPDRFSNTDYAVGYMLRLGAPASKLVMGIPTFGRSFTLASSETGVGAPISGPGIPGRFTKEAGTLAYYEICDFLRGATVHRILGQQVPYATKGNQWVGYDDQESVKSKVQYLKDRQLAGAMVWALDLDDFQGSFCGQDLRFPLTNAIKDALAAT
Chain of PILRa (Mus musculus), Q2YSF3 (Q2YSF3 entry or part of it): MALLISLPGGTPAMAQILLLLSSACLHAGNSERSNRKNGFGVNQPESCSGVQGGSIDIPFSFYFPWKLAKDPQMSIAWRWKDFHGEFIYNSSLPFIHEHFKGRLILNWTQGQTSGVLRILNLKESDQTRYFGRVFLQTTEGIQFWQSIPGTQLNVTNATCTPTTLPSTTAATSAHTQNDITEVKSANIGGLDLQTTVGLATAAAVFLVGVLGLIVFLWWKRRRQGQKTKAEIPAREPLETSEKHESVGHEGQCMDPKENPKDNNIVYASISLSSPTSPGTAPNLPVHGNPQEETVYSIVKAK

Substance	glycan array binding signal (z-score)
PILRa (Mus musculus), Q2YSF3	0.044
Neurocan (Homo sapiens), O14594	0.513
PILRb (Mus musculus), Q2YSF2	3.94
CHI3L1 (Homo sapiens), P36222	-0.1
